Holding throughout (test): DAPPL (digital affinity profiling via proximity ligation, sequencing); 10 mM Tris-HCl pH 7.5, 50 mM NaCl, 1 mM DTT, 4% glycerol, room temperature, 30 min; GST-TFs on glutathione beads, 16-mer random dsDNA library, 0.1% formaldehyde crosslink after washing; high values mean tight binding
Common to all, as to details: protein: recombinant; tags: N-terminal GST; dsDNA, one strand shown

One experiment has as its target T1, FLI1 (Homo sapiens, UniProt Q01543 1-452).
T1 sequence: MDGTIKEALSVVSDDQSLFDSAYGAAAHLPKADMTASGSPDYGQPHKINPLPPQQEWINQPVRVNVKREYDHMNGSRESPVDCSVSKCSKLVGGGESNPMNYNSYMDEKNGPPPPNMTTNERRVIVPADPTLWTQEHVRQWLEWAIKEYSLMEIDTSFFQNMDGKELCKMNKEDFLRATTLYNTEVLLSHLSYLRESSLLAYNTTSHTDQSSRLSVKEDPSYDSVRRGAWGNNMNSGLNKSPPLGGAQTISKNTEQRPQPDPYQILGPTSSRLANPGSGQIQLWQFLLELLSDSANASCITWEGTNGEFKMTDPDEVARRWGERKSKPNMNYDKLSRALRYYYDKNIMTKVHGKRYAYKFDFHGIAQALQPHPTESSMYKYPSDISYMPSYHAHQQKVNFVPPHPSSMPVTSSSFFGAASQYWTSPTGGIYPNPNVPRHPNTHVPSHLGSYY
In a few lines: (§1)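 Human transcription factors were made in yeast as GST fusions, captured on glutathione beads and barcoded with DNA. With a tag-only sample included, the pool was incubated with 200 nmole of a random double-stranded 16-mer DNA library in Tris/NaCl/DTT/glycerol buffer at room temperature for 30 min, then crosslinked with 0.1% formaldehyde after washing, ligated by proximity, amplified and sequenced. For binding signal, each hexamer's read frequency for a factor is divided by its frequency for the tag-only sample.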

The target in another experiment is T2, ELK1 (Homo sapiens, UniProt P19419 1-428).
T2 sequence: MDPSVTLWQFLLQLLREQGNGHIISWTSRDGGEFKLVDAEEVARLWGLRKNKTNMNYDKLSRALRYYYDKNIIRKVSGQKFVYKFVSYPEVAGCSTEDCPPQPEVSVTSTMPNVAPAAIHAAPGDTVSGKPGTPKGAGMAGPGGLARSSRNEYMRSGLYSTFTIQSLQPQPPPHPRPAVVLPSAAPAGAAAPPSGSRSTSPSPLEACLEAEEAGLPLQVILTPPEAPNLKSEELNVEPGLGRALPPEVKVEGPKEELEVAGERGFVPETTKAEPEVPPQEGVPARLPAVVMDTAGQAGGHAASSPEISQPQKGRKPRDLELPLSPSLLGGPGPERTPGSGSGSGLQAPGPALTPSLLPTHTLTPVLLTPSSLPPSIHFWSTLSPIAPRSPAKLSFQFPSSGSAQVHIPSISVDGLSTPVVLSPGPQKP
In a few lines:
as §1

The target of the next experiment is T3, GABPA (Homo sapiens, UniProt Q06546 1-454).
T3 sequence: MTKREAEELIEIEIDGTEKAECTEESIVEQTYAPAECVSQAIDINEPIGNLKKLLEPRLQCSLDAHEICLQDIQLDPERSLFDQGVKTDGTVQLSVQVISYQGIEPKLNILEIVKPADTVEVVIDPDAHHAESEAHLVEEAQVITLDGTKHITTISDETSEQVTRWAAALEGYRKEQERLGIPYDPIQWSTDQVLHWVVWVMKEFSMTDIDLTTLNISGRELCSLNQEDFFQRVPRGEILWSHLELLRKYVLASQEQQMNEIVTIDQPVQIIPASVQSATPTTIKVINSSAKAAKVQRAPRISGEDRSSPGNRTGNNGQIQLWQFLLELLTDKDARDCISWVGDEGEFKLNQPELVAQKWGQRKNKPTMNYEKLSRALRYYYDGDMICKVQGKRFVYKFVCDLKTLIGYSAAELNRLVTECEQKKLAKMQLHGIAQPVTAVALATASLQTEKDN
In a few lines: as §1

Another experiment has as its target T4, ERG (Homo sapiens, UniProt P11308 1-479).
T4 sequence: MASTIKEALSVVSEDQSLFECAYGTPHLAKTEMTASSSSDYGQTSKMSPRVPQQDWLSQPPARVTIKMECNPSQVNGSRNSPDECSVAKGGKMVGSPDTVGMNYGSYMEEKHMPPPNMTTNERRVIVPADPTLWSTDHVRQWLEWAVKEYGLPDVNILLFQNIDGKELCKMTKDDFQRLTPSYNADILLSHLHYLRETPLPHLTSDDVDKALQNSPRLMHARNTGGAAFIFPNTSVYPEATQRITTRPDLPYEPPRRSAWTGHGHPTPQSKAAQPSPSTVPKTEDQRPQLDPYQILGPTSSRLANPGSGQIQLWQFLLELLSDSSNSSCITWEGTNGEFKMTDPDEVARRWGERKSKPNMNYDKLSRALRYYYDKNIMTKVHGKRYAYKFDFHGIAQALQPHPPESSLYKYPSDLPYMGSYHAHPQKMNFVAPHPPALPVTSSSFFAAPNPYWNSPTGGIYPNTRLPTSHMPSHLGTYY
In a few lines:
as §1

Another experiment deals with ELF1 (Homo sapiens, UniProt P32519 1-619). In a few lines: as §1
For the next experiment, the target named is T5, EHF (Homo sapiens, UniProt Q9NZC4 1-300).
T5 sequence: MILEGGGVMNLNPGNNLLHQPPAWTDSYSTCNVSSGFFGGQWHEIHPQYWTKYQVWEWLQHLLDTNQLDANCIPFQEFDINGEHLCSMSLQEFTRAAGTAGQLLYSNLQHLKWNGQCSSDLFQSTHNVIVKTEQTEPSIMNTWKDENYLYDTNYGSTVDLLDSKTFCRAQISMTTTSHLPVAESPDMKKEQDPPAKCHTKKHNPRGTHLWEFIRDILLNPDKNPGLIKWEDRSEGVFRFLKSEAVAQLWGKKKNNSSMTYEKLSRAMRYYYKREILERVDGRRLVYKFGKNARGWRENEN
In a few lines:
as §1

In another experiment the target is T6, SPIC (Homo sapiens, UniProt Q8N5J4 1-248).
T6 sequence: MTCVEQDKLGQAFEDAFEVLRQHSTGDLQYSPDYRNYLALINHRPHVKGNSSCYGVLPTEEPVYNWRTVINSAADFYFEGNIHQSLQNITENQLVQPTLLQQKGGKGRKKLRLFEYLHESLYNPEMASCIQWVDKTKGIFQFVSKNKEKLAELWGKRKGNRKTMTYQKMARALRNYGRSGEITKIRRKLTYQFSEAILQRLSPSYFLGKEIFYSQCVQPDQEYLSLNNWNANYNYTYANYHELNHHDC
In a few lines: as §1

A further experiment concerns the target ELF4 (Homo sapiens, UniProt Q99607 1-663). In a few lines:
as §1

A further experiment deals with T7, ELK4 (Homo sapiens, UniProt P28324-2 1-405).
T7 sequence: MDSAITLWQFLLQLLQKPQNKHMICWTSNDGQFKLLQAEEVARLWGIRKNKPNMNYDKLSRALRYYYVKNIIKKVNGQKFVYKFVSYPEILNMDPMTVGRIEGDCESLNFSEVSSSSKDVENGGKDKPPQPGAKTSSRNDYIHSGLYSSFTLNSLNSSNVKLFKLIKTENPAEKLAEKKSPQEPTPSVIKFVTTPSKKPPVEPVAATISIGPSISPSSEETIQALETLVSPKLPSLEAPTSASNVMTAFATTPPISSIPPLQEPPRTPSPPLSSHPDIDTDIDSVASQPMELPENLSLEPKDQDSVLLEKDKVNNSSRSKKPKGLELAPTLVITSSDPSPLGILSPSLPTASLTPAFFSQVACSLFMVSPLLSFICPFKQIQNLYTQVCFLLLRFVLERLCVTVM
In a few lines:
as §1

A further experiment has as its target ETV1 (Homo sapiens, UniProt P50549 1-477). In a few lines:
as §1

The target of another experiment is ETV6 (Homo sapiens, UniProt P41212 1-452). In a few lines:
as §1

The next experiment concerns the target T8, ETV2 (Homo sapiens, UniProt O00321 1-342).
T8 sequence: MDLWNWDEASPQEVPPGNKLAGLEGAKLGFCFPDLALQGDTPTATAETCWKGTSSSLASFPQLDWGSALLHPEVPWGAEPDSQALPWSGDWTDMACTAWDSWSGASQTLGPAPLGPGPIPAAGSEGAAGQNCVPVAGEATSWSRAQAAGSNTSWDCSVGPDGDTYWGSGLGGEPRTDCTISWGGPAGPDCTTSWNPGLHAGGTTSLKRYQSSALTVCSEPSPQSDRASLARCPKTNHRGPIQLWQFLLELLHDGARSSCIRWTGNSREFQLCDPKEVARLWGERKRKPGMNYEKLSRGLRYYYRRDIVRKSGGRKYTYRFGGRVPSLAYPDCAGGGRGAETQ
In a few lines: as §1

Another experiment has as its target T9, ELF3 (Homo sapiens, UniProt P78545 1-371).
T9 sequence: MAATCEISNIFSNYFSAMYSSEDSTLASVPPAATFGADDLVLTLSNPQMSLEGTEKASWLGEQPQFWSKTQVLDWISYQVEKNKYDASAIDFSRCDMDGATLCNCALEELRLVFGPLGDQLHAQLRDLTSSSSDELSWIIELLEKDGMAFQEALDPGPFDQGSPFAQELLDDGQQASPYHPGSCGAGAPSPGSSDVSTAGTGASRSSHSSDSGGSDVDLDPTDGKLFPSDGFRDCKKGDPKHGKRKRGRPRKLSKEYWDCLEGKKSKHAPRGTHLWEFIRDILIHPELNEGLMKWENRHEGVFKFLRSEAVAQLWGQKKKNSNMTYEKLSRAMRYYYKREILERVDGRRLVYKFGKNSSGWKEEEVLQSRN
In a few lines: as §1

The target of the next experiment is T10, ERF (Homo sapiens, UniProt P50548 1-548).
T10 sequence: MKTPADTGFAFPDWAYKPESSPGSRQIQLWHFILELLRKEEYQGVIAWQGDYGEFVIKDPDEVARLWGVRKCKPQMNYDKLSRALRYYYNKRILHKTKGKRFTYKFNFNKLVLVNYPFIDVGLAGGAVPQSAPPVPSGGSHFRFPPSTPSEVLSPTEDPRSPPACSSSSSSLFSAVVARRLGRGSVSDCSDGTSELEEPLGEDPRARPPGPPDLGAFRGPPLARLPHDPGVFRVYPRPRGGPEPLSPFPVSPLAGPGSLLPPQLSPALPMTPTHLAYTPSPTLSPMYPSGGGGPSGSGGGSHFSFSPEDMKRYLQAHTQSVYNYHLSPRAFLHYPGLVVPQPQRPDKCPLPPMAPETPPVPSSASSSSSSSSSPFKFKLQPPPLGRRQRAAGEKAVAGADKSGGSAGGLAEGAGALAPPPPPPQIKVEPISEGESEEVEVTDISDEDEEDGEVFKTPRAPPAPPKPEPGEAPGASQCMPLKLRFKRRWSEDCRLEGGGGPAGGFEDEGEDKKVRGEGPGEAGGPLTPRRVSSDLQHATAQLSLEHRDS
In a few lines:
as §1

The target of a further experiment is T11, ETV7 (Homo sapiens, UniProt Q9Y603 1-341).
T11 sequence: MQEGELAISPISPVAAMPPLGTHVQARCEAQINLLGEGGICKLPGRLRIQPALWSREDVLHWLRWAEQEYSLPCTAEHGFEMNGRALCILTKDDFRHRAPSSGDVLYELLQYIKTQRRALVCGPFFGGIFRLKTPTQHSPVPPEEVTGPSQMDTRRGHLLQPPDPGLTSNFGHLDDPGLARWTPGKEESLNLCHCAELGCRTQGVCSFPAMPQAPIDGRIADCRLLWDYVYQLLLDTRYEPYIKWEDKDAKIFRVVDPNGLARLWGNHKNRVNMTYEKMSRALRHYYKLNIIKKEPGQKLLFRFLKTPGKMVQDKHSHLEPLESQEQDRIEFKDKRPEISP
In a few lines:
as §1

The target in a further experiment is T12, ETV3 (Homo sapiens, UniProt P41162-2 1-143).
T12 sequence: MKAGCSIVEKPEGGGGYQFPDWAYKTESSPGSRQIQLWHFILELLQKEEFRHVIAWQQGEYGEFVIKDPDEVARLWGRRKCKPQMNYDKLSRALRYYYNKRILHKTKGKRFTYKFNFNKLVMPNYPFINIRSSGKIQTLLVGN
In a few lines:
as §1

Chain of ELF4 (Q99607 whole entry): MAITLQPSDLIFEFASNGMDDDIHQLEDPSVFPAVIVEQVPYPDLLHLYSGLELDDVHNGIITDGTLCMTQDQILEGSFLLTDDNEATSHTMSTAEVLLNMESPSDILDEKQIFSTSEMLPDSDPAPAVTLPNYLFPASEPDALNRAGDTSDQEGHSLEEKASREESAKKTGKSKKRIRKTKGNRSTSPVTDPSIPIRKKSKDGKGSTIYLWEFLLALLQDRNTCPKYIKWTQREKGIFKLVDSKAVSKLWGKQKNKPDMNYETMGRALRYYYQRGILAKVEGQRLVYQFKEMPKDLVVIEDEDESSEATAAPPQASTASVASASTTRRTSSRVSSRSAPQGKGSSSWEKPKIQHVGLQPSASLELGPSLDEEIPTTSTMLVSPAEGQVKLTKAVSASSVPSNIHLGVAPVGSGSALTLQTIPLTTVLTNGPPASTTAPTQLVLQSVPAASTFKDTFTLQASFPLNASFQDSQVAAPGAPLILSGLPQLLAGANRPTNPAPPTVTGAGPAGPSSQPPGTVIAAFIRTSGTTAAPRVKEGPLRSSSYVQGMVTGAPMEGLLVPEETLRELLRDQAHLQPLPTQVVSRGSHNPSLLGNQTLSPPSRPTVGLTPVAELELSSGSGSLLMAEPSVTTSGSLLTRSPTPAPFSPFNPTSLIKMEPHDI
Chain of ETV1 (P50549 whole entry): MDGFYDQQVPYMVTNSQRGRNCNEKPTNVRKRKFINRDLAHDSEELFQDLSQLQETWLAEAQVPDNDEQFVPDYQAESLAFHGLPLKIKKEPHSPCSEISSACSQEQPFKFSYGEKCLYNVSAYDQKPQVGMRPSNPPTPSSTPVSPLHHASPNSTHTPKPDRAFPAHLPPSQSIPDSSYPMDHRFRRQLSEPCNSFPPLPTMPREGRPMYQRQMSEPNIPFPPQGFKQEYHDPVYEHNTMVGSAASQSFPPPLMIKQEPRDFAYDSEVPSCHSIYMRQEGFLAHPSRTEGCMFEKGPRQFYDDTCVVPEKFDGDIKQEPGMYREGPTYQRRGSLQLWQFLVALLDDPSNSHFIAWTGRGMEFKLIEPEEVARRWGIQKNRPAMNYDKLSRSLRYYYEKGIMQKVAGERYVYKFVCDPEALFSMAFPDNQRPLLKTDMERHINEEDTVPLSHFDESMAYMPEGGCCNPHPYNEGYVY
Chain of ELF1 (P32519 whole entry): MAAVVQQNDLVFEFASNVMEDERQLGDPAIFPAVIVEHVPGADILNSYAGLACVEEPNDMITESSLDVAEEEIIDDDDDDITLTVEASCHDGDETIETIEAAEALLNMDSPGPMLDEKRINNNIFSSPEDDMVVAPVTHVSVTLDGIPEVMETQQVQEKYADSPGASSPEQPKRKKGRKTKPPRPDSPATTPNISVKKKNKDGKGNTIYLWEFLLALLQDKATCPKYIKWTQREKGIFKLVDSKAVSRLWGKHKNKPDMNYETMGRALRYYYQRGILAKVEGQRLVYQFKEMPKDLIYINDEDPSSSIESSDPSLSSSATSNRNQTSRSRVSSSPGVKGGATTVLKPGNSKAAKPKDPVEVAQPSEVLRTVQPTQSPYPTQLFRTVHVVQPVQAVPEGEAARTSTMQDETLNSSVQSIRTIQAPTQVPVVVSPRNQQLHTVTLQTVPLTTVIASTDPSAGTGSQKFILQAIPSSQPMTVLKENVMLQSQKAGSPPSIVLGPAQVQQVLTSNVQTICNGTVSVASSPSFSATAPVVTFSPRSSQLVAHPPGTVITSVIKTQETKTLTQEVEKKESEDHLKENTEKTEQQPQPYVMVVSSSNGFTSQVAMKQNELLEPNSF
Chain of ETV6 (P41212 whole entry): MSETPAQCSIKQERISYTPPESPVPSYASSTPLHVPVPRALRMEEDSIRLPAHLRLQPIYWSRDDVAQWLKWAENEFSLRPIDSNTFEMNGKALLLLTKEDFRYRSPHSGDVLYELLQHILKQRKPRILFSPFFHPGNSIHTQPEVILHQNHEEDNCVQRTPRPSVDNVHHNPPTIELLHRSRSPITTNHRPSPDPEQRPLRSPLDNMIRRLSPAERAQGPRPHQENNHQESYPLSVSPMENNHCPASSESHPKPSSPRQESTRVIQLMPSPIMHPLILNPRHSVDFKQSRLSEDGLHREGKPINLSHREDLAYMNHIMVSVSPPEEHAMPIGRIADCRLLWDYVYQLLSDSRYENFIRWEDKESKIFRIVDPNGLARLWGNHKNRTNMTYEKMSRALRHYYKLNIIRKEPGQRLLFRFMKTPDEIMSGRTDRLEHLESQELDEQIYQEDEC

As to CGCAAC, the binding signal is 1.04 fold enrichment (6-mer frequency, TF over GST control) with FLI1; 1.08 fold enrichment (6-mer frequency, TF over GST control) with ELK1; 1.08 fold enrichment (6-mer frequency, TF over GST control) with GABPA; 1.03 fold enrichment (6-mer frequency, TF over GST control) with ERG; 1.12 fold enrichment (6-mer frequency, TF over GST control) with ELF1; 1.01 fold enrichment (6-mer frequency, TF over GST control) in the experiment with EHF. Besides, the binding signal is 1.08 fold enrichment (6-mer frequency, TF over GST control) with SPIC; 1.06 fold enrichment (6-mer frequency, TF over GST control) with ELF4; 1 fold enrichment (6-mer frequency, TF over GST control) with ELK4; 1.03 fold enrichment (6-mer frequency, TF over GST control) in the experiment with ETV1; 1.07 fold enrichment (6-mer frequency, TF over GST control) in the experiment with ETV6.
Consider ACTTGA, for which the binding signal in the experiment with FLI1 is 1.1 fold enrichment (6-mer frequency, TF over GST control); with ELK1, 1.1 fold enrichment (6-mer frequency, TF over GST control); in the experiment with GABPA, 1 fold enrichment (6-mer frequency, TF over GST control); in the experiment with ELF1, 1.02 fold enrichment (6-mer frequency, TF over GST control); with SPIC it was 1 fold enrichment (6-mer frequency, TF over GST control); in the experiment with ELF4 it was 1.07 fold enrichment (6-mer frequency, TF over GST control). Besides, the binding signal in the experiment with ELK4 was 1.14 fold enrichment (6-mer frequency, TF over GST control); with ETV2, 1.13 fold enrichment (6-mer frequency, TF over GST control); with ELF3 it was 1.04 fold enrichment (6-mer frequency, TF over GST control); in the experiment with ETV1 it was 1.07 fold enrichment (6-mer frequency, TF over GST control); with ERF it was 1.01 fold enrichment (6-mer frequency, TF over GST control); in the experiment with ETV7, 1.08 fold enrichment (6-mer frequency, TF over GST control). The binding signal with ETV3 is 1.07 fold enrichment (6-mer frequency, TF over GST control).

For the origin of these results see PMC7862700, “An all-to-all approach to the identification of sequence-specific readers for epigenetic DNA modifications on cytosine”.
